Screening data from PubChem.
Shown are actives, neighbours in structure and some others; about 2.3% of the full set was active somewhere.
Apoferritin bind – candidate novel general anesthetic via apoferritin binding | hit rate 0.074% among 350,000 | P02791 | apoferritin/1-aminoanthracene competitive binding, fluorescence | Potency, µM (series often up to 77.5 µM), for inactives: at the highest dose activity change, negative = displacement, hits mostly inhibitors; also: potency is read from the fitted curve at half-maximal effect; % is scaled to controls: 0 for no effect and ±100 for the full control effect; nearly all actives have a fitted effect of over 20% in size
Target sequence (P02791 2-175 limits assumed): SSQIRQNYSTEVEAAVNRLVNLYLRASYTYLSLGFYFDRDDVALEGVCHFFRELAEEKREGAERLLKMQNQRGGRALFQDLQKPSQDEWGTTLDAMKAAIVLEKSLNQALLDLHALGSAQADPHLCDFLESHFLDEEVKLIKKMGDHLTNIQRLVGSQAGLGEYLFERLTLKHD
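10 uM apoferritin + 50% sat. 1-AMA, PBS; cpd 10 min RT; Ex380/Em535 endpoint; normalized to free probe vs complex; 4-param Hill fit; propofol titration as pos. ctrl.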
Giardia killer – kills Giardia lamblia; activity change, % at 7.66 µM, hits read low; AID 540267; Giardia lamblia trophozoite viability; hit rate 0.15% among 340,000; in the data active = activity change below about -80%; inconclusive = between about -30% and that limit;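 also: parasites exposed to compound for two days anaerobically before the ATP read; % is scaled to controls: 0 for no effect and ±100 for the full control effect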
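Trophozoites 100 cells/well + cpd; 48 hrs, 37 deg C, anaerobic. ATPLite 1-Step added, 15-30 min RT, luminescence read (ATP-based viability).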
A549 viability – A549 cytotoxicity, counter-screen for Nrf2 inhibitors; A549 ARE-Fluc cells, CellTiter-Fluor viability, 18-24 h; Potency, µM (top dose mostly 46 µM), inactives show at the top dose activity change, negative = cytotoxicity, hits mostly inhibitors; hit rate 0.16% among 390,000; AID 504648; also: potency is read from the fitted curve at half-maximal effect; % is scaled to controls: 0 for no effect and ±100 for the full control effect
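A549 ARE-Fluc cells in 5% FBS OPTI-MEM, 5000 cells/well, rested 2 h then exposed to compounds in concentration-response for 18-24 h at 37 °C. Viability by CellTiter-Fluor fluorescence (Ex 405/Em 525) after 30 min; luciferase luminescence (BugLite, 15 min, RT) read afterwards.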
Nrf2 ARE act – Nrf2 pathway activation; AREc32 ARE-luciferase reporter (MCF7-derived line), luminescence, 24 h; Potency, µM (highest dose often 46.1 µM), for the others: top-dose activation, most hits filed as activators; hit rate 0.31% among 410,000; also: potency is read from the fitted curve at half-maximal effect; % of control where 0% means no effect; nearly all actives have a fitted effect of over 65% in size
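Cells of the AREc32 ARE-luciferase line are plated in OPTI-MEM containing 5% FBS and left overnight at 37 deg C. Compounds are pinned in, incubation continues 24 hr, and firefly luciferase signal is then measured.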
mIDH1 inhibitor – inhibitors of human mutant IDH1 R132H; IDH1-R132H enzyme, NADPH consumption, diaphorase/resazurin fluorescence; Potency, µM (doses to about 76.6 µM), for inactives: at the top dose activity change, negative = inhibition, usual class: inhibitors; hit rate 0.093% among 390,000; also: potency is read from the fitted curve at half-maximal effect; % is scaled to controls: 0 for no effect and ±100 for the full control effect; nearly all actives have a fitted effect of over 65% in size
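IDH1-R132H (0.5 ug/mL) preincubated 30 min with compound, then NADPH (0.016 mM) and alpha-KG (2 mM) added; 80 min at RT, pH 7.5. Remaining NADPH coupled via diaphorase/resazurin to fluorescence (540/590 nm); concentration-response curves normalized to no-enzyme control.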
Nrf2 inh – Nrf2 pathway inhibition; A549 ARE-Fluc reporter, luciferase luminescence, 18-24 h; Potency, µM (series often up to 46 µM), for the others: at the top dose activity change, negative = inhibition, most hits filed as inhibitors; hit rate 2.1% among 360,000; AID 504444; also: potency is read from the fitted curve at half-maximal effect; % is scaled to controls: 0 for no effect and ±100 for the full control effect; nearly all actives have a fitted effect of over 60% in size
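A549 ARE_Fluc cells (5000/well, 5% FBS OPTI-MEM) pre-incubated 2 h, then treated with compounds 18-24 h at 37C/5% CO2 in concentration-response. CellTiter-Fluor viability read first; BugLite luciferase luminescence after 15 min at room temperature gives Nrf2 activity.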
IDH1 autofl – counter-screen for mutant IDH1 inhibitors: fluorescence interference. shares compounds with mIDH1 inhibitor. Resorufin detection reagent fluorescence interference, cell-free. inhibition of signal, % at 51.2 µM. 750 tested, under 10 active;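 also: 0% = wells with normal resorufin and full inhibition = wells lacking resorufin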
IDH1 WT – selectivity of mutant IDH1 inhibitors: human wild-type IDH1. shares compounds with mIDH1 inhibitor. WT IDH1 enzyme, NADPH diaphorase/resazurin fluorescence. Potency, µM (titrated, usually from 115 µM), for inactives: at the top dose activity change, negative = inhibition, usual class: inhibitors. hit rate 9% among 750. AID 623995;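 also: potency is read from the fitted curve at half-maximal effect; 0% = full WT IDH1 enzyme control and full inhibition = no enzyme wells; nearly all actives have a fitted effect of over 55% in size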
Target sequence (O75874 whole entry, looked up): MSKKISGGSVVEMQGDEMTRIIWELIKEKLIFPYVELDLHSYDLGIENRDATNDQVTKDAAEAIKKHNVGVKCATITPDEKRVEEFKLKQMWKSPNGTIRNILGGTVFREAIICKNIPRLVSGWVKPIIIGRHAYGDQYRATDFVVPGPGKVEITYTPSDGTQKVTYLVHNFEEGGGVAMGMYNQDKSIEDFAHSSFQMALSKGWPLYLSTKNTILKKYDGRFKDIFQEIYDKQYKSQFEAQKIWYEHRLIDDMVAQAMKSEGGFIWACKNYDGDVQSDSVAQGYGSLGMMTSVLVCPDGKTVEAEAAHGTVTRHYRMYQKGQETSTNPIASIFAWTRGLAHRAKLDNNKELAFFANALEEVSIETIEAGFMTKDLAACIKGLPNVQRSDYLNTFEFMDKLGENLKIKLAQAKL
IDH1 R132H conf – mutant IDH1 (human) inhibition, confirmed. hit rate 83% among 750. Potency, µM (highest dose often 76.6 µM), for the others: at the highest dose activity change, negative = inhibition, hits mostly inhibitors. AID 624002. shares compounds with mIDH1 inhibitor. IDH1 R132H enzyme, NADPH diaphorase/resazurin fluorescence; also: potency is read from the fitted curve at half-maximal effect; nearly all actives have a fitted effect of over 50% in size
The depositor's hits bear a star; ? = inconclusive; nt = no result given; [ ] = another dose, or the depositor's remark. Unless noted, calls follow the shape of the dose curve; as a rule, active = well fitted curve in the direction sought with a large enough effect; inconclusive = small, poorly fitted or top-dose-only effect, or another doubt; inactive = no such curve, though single readings can be large; an effect the other way counts as inactive or inconclusive.

SMILES	Apoferritin bind	Giardia killer	A549 viability	Nrf2 ARE act	mIDH1 inhibitor	Nrf2 inh	IDH1 autofl	IDH1 WT	IDH1 R132H conf
Cc1ccc(C)c(N(C)C(=O)c2cc3c(=O)[nH]c4ccc(C)cc4c3s2)c1	0%	-4	-4%	3%	21µM*	2%	-3	?	11µM*
CCOC(=O)CSC1=C(C#N)C(c2ccccc2OCC)C(C#N)C(=O)N1 (stereo unspecified)	-12%	0	-19%	0%	46µM*	-23%	-1	84%	50µM*
CCCn1c(=N)c(S(=O)(=O)c2ccccc2)cc2c(=O)n3ccccc3nc21	-9%	5	-1%	-1%	40µM*	-27%	4	7%	20µM*
O=C(COc1ccc(S(=O)(=O)NC2CCCC2)cc1)N1CCCCC1	-6%	-13	-6%	-1%	-5%	-31%	nt	nt	nt
CC1(C)CC(=O)C2=C(C1)N1C(=C(C#N)C2c2ccccc2Cl)N=C(N)c2ccccc21 (stereo unspecified)	-9%	-15	?	0%	?	?	-1	3%	16µM*
Cc1ccc(N(C(=O)c2nsc(Cl)c2Cl)C(C(=O)NC2CCCC2)c2ccc(O)cc2)cc1C (stereo unspecified)	?	-1	?	7%	?	-115%	1	16%	14µM*
Cc1ccc(-n2ncc(C(=O)NCCN3CCc4ccccc4C3)c2C2CCN(C(=O)OC(C)(C)C)CC2)c(C)c1	?	nt	-7%	9%	-9%	10%	nt	nt	nt
NS(=O)(=O)c1ccc(CCNC(=O)CN2CCN(c3cccc(Cl)c3)CC2)cc1	-6%	-2	-4%	0%	3%	?	nt	nt	nt
O=C(CCCn1c(=O)c2cccn2c2ccc(F)cc21)NCc1ccc(Cl)cc1	-6%	nt	1%	-1%	-16%	11%	nt	nt	nt
CCCCOc1ccc(S(=O)(=O)Nc2ccc(-c3ccc(N4CCCCC4)nn3)cc2)cc1	17%	nt	-3%	0%	27%	nt	nt	nt	nt
COc1ccc(N2CCN(C(=O)CC(C)S(=O)(=O)c3ccc4c(c3)NC(=O)CO4)CC2)cc1 (stereo unspecified)	-7%	-5	4%	0%	18%	?	nt	nt	nt
COc1ccc(-n2c(Cc3ccccc3)nnc2SCC(=O)N2CCCc3ccccc32)cc1	8%	1	-3%	-1%	-6%	0%	nt	nt	nt
COc1cc(CNCCSc2nnnn2C)cc(Br)c1OCc1ccccc1F	-20%	16	1%	-1%	3%	-8%	nt	nt	nt
O=C(Nc1nccs1)C1(c2ccc(Cl)cc2)CC1	-11%	7	7%	-1%	3%	5%	nt	nt	nt
Nc1c(S(=O)(=O)O)cc(NC(=O)c2ccccc2)c2c1C(=O)c1ccccc1C2=O	6%	9	-20%	-1%	?	-6%	-14	28µM*	14µM*
CCOCCCN1C(=O)c2[nH]nc(-c3ccccc3O)c2C1c1ccc(CC)cc1 (stereo unspecified)	8%	nt	-3%	-1%	?	5%	-2	-7%	?
COc1cccc(C(C(=O)NC2CCCCC2)N(C(=O)c2ccco2)c2ccccc2OC)c1 (stereo unspecified)	-23%	15	-6%	0%	?	-14%	-4	-5%	?
Cc1noc(NS(=O)(=O)c2ccc(NS(=O)(=O)c3ccc(Cl)cc3)cc2)c1C	nt	-5	0%	0%	0%	0%	nt	nt	nt
O=C1NC[C@@H](Cc2cccc3ccccc23)N(CCCCC2CCCCC2)C1=O	nt	-12	0%	0%	?	5%	1	-19%	40µM*
